# PubChem BioAssay (NCATS)
# Results filed as inconclusive are left out. A call without a number means that no potency is given here. Calls of active or inactive are those of the source. Calls come from the whole dose curve; as a rule, active = well fitted curve in the direction sought with a large enough effect; inconclusive = small, poorly fitted or top-dose-only effect, or another doubt; inactive = no such curve, though single readings can be large; an effect the other way counts as inactive or inconclusive.
# Tested on: Zika virus NS2B-NS3 protease (unlinked)
# Experiment: Optimization of GU AMC qHTS for Zika virus inhibitors: Unlinked NS2B-NS3 protease assay (AID 1347151); note: nearly all actives have a fitted effect of over 80% in size; note: potency is the fitted concentration of half-maximal effect
# Conditions: recombinant ZIKV NS2B-NS3 protease, fluorogenic AMC substrate; series mostly up to 52.5 µM
# In short: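 Noncovalent NS2B hydrophilic domain–NS3 protease complex (25 nM final) in 10 mM Tris-HCl pH 8.0, 0.01% Tween 20; AMC substrate, room temperature 15 min (~20% conversion); fluorescence change normalized, 4-parameter Hill fit.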
row,SMILES,Potency
1,COC(=O)c1c(C)[nH]c(C)c1C(=O)c1ccccc1Cc1ccccc1,inactive
2,CS(=O)(=O)c1ccc(-n2nc(C(F)(F)F)cc2-c2ccc(F)cc2)cc1,inactive
3,O=S(=O)(c1cccc2c(I)cccc12)N1CCCNCC1,inactive
4,CNCC[C@H](Oc1ccc(C(F)(F)F)cc1)c1ccccc1,inactive
5,NC[C@@H]1O[C@H](C23CC4CC(CC(C4)C2)C3)Cc2c1ccc(O)c2O,inactive
6,NS(=O)(=O)C#Cc1ccccc1,inactive
7,O=C(Nc1ccc2c(c1)CCN(Cc1ncn[nH]1)C2)c1ccccc1-c1ccc(C(F)(F)F)cc1,inactive
8,CN1[C@@H](CC(=O)c2ccccc2)CCC[C@H]1C[C@H](O)c1ccccc1,inactive
9,CCNc1nc2c(ncn2[C@H]2C[C@H](O)[C@@H](CO)O2)c(=O)[nH]1,inactive
10,CCN(CC)CCCCNc1ncc2cc(-c3c(Cl)cccc3Cl)c(NC(=O)NC(C)(C)C)nc2n1,2.99 µM (active)
11,N[C@H](CCCP(=O)(O)O)C(=O)O,inactive
12,CC(C)NC[C@H](O)COc1cccc2[nH]ccc12,inactive
13,COc1cccc(OC)c1OCCNCC1COc2ccccc2O1 (stereo unspecified),inactive
14,OC[C@H]1O[C@@H](n2cnc3c(NC4CCCCC4)ncnc32)[C@H](O)[C@@H]1O,inactive
15,CCCCCCCCCCCCCCCC(=O)OC(CC(=O)O)C[N+](C)(C)C (stereo unspecified),inactive
16,CN(CCCOc1ccc(Cc2ccccc2)cc1)CCC(=O)O,inactive
17,COc1cc2c(CCNC(C)=O)c[nH]c2cc1Cl,inactive
18,Cc1ccc(S(=O)(=O)/C=C/C#N)cc1,inactive
19,Cn1cc(C2=C(c3ccc(Cl)cc3Cl)C(=O)NC2=O)c2ccccc21,inactive
20,O=[N+]([O-])c1ccc2c(c1)S(=O)(=O)C=C2,inactive
21,CCCCCCCCc1ccc(-c2ccc(C(=O)O)cc2)cc1,11.9 µM (active)
22,CCCCCCCC/C=C\CCCCCCCC(=O)NCCO,inactive
23,O=C(Nc1ccc2[nH]ncc2c1)C1CCC1,inactive
24,CC12C(=O)OC(=O)C1(C)C1CCC2O1 (stereo unspecified),inactive

# Tested on: Zika virus NS2B-NS3 protease
# Experiment: Primary screen GU AMC qHTS for Zika virus inhibitors (AID 1347154); note: nearly all actives have a fitted effect of over 70% in size
# Conditions: Zika NS2B-NS3 unlinked protease, AMC fluorogenic substrate; series mostly up to 54.1 µM
# In short: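 Fluorogenic AMC-substrate cleavage by noncovalent NS2B-NS3 protease complex (25 nM, pH 8.0 Tris buffer with Tween 20) followed for 15 minutes at room temperature (~20% conversion). Percent inhibition from ex340/em450 signal change, fitted by 4-parameter Hill equation.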
row,SMILES,Potency
1,O=C1NC(=O)c2c1c(-c1ccccc1)cc1[nH]c3ccc(O)cc3c21,inactive
2,COC(=O)c1c(C)[nH]c(C)c1C(=O)c1ccccc1Cc1ccccc1,inactive
3,O=S(=O)(c1cccc2c(I)cccc12)N1CCCNCC1,inactive
4,CNCC[C@H](Oc1ccc(C(F)(F)F)cc1)c1ccccc1,inactive
5,O=C(Nc1ccncc1)c1cc([N+](=O)[O-])ccc1Cl,inactive
6,CC(C)NCC(O)COc1cccc2ccccc12 (stereo unspecified),inactive
7,NC[C@@H]1O[C@H](C23CC4CC(CC(C4)C2)C3)Cc2c1ccc(O)c2O,inactive
8,COc1cc(SC)ccc1C(=O)N1CCC(Cc2ccccc2)CC1,inactive
9,NS(=O)(=O)C#Cc1ccccc1,inactive
10,O=C(O)c1cc(=O)c2c(Cl)cc(Cl)cc2[nH]1,inactive
11,CN1[C@@H](CC(=O)c2ccccc2)CCC[C@H]1C[C@H](O)c1ccccc1,inactive
12,COc1ccccc1CNCCCCCCNCCCCCCCCNCCCCCCNCc1ccccc1OC,inactive
13,N[C@H](CCCP(=O)(O)O)C(=O)O,inactive
14,CC(C)NC[C@H](O)COc1cccc2[nH]ccc12,inactive
15,COc1cccc(OC)c1OCCNCC1COc2ccccc2O1 (stereo unspecified),inactive
16,N[C@@H](CC(=O)O)C(=O)O,inactive

row,SMILES,Potency
1,OC[C@H]1O[C@@H](n2cnc3c(NC4CCCCC4)ncnc32)[C@H](O)[C@@H]1O,inactive
2,CCCCCCCCCCCCCCCC(=O)OC(CC(=O)O)C[N+](C)(C)C (stereo unspecified),inactive
3,Cc1ccc(O)c(N=Nc2ccccc2)n1,inactive
4,O=C(O)CNC(=O)C(CS)Cc1ccccc1 (stereo unspecified),inactive
5,CC(C)(C=O)Cc1cc(C(C)(C)C)c(O)c(C(C)(C)C)c1,inactive
6,O=C1C(SCCO)=C(SCCO)C(=O)c2ccccc21,inactive
7,COc1cc2c(CCNC(C)=O)c[nH]c2cc1Cl,inactive
8,Cc1ccc(S(=O)(=O)/C=C/C#N)cc1,inactive
9,O=C(Nc1ccccc1)c1cc([N+](=O)[O-])ccc1Cl,inactive
10,Cn1cc(C2=C(c3ccc(Cl)cc3Cl)C(=O)NC2=O)c2ccccc21,inactive
11,O=[N+]([O-])c1ccc2c(c1)S(=O)(=O)C=C2,inactive
12,CCCCCCCCc1ccc(-c2ccc(C(=O)O)cc2)cc1,inactive
13,C=CCc1cccc(/C=N/NC(=O)CN2CCN(Cc3ccccc3)CC2)c1O,inactive
14,CCCCCCCC/C=C\CCCCCCCC(=O)NCCO,inactive
15,CN1CC(=O)N/C1=N/C(=O)Nc1cccc(Cl)c1,inactive
16,CC12C(=O)OC(=O)C1(C)C1CCC2O1 (stereo unspecified),inactive
